TEAD-YAP inh: TEAD-YAP interaction inhibition, primary screen, TEAD-YAP interaction inhibitor project, luminescence, HEK-TIYL cells; 1.4% of 640,000 active; TEAD-Gal4/YAP UAS-luciferase luminescence; inhibition, % at 9.12 µM; in the data active means inhibition above about 32%
GPR151 ag: activators of human GPR151, primary screen, cell-based, PathHunter beta-arrestin, luminescence; G-protein coupled receptor 151 (Homo sapiens), Q8TDV0; PathHunter beta-arrestin GPR151 cells; activation, % at 11.2 µM; 1% of 650,000 active; AID 1508602, 2020; in the data active means activation above about 4.9%
Target sequence (Q8TDV0 whole entry, looked up): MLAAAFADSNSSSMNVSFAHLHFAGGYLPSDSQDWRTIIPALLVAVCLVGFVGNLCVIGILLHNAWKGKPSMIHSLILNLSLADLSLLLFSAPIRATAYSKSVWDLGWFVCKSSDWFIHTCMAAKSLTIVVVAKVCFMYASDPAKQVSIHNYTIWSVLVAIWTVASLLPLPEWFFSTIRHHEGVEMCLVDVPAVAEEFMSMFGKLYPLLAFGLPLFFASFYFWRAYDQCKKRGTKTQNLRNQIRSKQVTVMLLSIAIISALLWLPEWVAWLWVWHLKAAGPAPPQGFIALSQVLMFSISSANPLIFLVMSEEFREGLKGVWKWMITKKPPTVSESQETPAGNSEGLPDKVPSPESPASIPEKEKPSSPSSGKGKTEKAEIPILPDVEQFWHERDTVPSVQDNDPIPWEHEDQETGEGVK
MITF primary: MITF inhibitors, primary screen, biochemical, AlphaScreen, human | Microphthalmia-associated transcription factor (Homo sapiens), O75030 | AlphaScreen MITF homodimerization, bead proximity signal | inhibition, % at 2.6 µM | 0.91% of 650,000 active | AID 1259374, 2018; in the data active means inhibition above about 50%
FBW7 activator: FBW7 E3 ligase activators, primary screen, biochemical, AlphaScreen, human; F-box/WD repeat-containing protein 7 (Homo sapiens), Q969H0; AlphaScreen FBW7–phospho-cyclin E peptide binding, activator screen; normalized activity (activation), % at 26.1 µM; 0.13% of 650,000 active; in the data active means normalized activity above about 1.9%;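 further: purified mutant Fbw7 with reduced substrate affinity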
A number is an active result; - = inactive. Rows were chosen to be rich in hits. Some 3.5% of all compounds tested hit in one or more screens of this group.

SMILES	TEAD-YAP inh	GPR151 ag	MITF primary	FBW7 activator
Cc1ccc2cc3c(nc2c1)OCC(=O)N(Cc1ccccc1)C3	48	-	-	-
CN1CCN(c2ccc([N+](=O)[O-])cc2C(=O)c2ccc(Cl)cc2)CC1	41	-	-	-
O=C(CCl)N1CCc2ccccc2C1	-	-	-	-
CSc1ccc(-c2nnnn2C2CC(=O)C3OCC2O3)cc1 (centres undefined)	-	-	-	-
NC(=O)c1ccc(-c2nc(NCCN3CCOCC3)c3ncn(-c4ccccc4)c3n2)cc1	61	-	-	-
CC(C)c1ccc2oc(-c3ccc(NC(=O)COc4ccc5ccccc5c4)cc3)nc2c1	42	-	-	-
Cc1ccc(C(=O)Nc2ncc(C)s2)c(C)c1	80	-	-	-
O=C(O)CCCN1C(=O)/C(=C/c2ccccc2F)SC1=S	54	-	-	-
COC(=O)c1sccc1NC(=O)Cn1c(-c2nonc2N)nc2ccccc21	50	-	-	-
COC(=O)c1ccc(/C=N/NC(=O)c2ccoc2C)cc1	35	-	-	-
Cc1ccc(-c2nc3s/c(=C\c4cn(-c5ccccc5)nc4-c4ccc(OC(C)C)cc4)c(=O)n3n2)cc1	-	-	-	-
CCOc1cc(C(=O)Nc2ccc(-c3ccn[nH]3)cc2)cc(OCC)c1OCC	51	-	-	-
Cc1nc(C)c(C(=O)Nc2ccc(C(N)=O)cc2)o1	-	-	-	-
CC(C(=O)Nc1ccccn1)N1Cc2ccccc2C1=O (centres undefined)	48	-	-	-
CCOc1ccc(OCCOCCN2CCOCC2)cc1	-	-	-	-
NC(=O)NC(=O)COC(=O)CCC(=O)c1ccc(F)cc1	-	-	-	-
COc1ccc(-c2cc(C(F)(F)F)n3nc(C(=O)NC(C)(C)C)cc3n2)cc1OC	-	-	-	1.9
COc1ccc(OC)c(NC(=O)c2ccc(Cl)cc2Cl)c1	-	-	-	-
O=C(N/N=C/c1cccc(Cl)c1)c1cccs1	-	-	-	-
CC(C)(C)C(=O)Nc1ccc(-c2nc3ncccc3o2)cc1	60	-	-	-
CC(C)CN(C(=O)CCl)C1CCS(=O)(=O)C1 (centres undefined)	66	-	-	-
Cn1cc(-c2ccc3cnc(Nc4ccc(-n5cnc(N6CCOCC6)n5)cc4)nc3c2C2CC2)cn1	81.4	-	-	-
CC(C)n1cc(-c2cnc3ccccc3n2)cn1	71.6	-	-	-
CC(C)(C)c1ccc(C(=O)NC(=S)Nc2ccc(S(N)(=O)=O)cc2)cc1	-	-	-	-
Cc1nc(-n2nc(-c3ccco3)cc2NC(=O)C2CC2)[nH]c(=O)c1C	-	-	-	-
SMILES	TEAD-YAP inh	GPR151 ag	MITF primary	FBW7 activator
O=C1NC(=S)S/C1=C\c1cc(O)ccc1Br	-	-	-	-
CN(Cc1ccccc1)S(=O)(=O)c1cc(Br)cnc1N	-	-	-	-
O=S(=O)(Cc1ccccc1)NCC1CCCN(Cc2cccn2-c2cccnc2)C1 (centres undefined)	-	-	-	-
COc1ccc(NC(=O)c2cc3cccc(OC)c3oc2=Nc2ccc(C(=O)O)cc2)c(OC)c1	-	-	-	-
COc1cc(C2NC(=O)c3c(sc4c3CCN(C)C4)N2)ccc1O (centres undefined)	-	-	-	-
O=C(NCCc1ccccc1)c1ccccc1Br	33.7	-	-	-
COc1cc(C(=O)/C=C/Nc2ccc(Cl)cc2)cc(OC)c1OC	38	-	-	-
CCOc1c(Cl)cc(C=C2C(=O)NC(=O)NC2=O)cc1Cl	-	-	-	-
O=C1NC(=S)N/C1=C\c1ccc(-c2cccc([N+](=O)[O-])c2)o1	-	-	-	-
Cc1ccc(CNC(=O)CNC(=S)N(Cc2ccccc2)Cc2cccs2)cc1	-	-	-	2.0
COc1cc(CNc2ccnc3c(-c4cccc(F)c4)cnn23)cc(OC)c1OC	-	-	-	1.9
CCOC(=O)C1(Cc2ccccc2C)CCCN(C(=O)CSc2nnc(CC)o2)C1 (centres undefined)	-	-	-	-
O=C(O)c1ccc(-n2ccnc2)c([N+](=O)[O-])c1	-	-	-	-
COc1cc(/C=N/NC(=O)Cn2c(-c3nonc3N)nc3ccccc32)ccc1O	45	-	-	-
CN(C)CCN(CC1CCCC1)C(=O)Nc1ccc(-c2cn[nH]c2)cc1N(C)CCN(C)C	36	-	-	-
CC(=O)Nc1ccc(-c2nc3cccnc3s2)cc1	47	-	-	-
COCc1cc(C)nc2sc(C(=O)c3ccccc3)c(N)c12	-	-	-	-
O=C1C=CC2=C3c4cc(O)c(O)cc4C[C@@]3(O)COC2=C1	-	-	88	-
Cc1cccc(C)c1NC(=O)/C(C#N)=C/c1cccc([N+](=O)[O-])c1	-	-	-	-
Nc1nc(Nc2ccc(Oc3ccccc3)cc2)cc(-c2ccccc2)n1	44	-	-	-
COc1cc([N+](=O)[O-])ccc1N/C=C/C(=O)c1ccccc1	71	-	-	-
NC(=O)c1ccc(-c2nc(NCCO)c3ncn(-c4ccccc4)c3n2)cc1	64	-	-	-
C=CCNC(=O)c1cc(-c2cccc(O)c2)on1	34	-	-	-
O=C(O)c1cc(O)c2c(c1)[C@@H]([C@H]1c3cc(C(=O)O)cc(O)c3C(=O)c3c(O[C@H]4O[C@H](CO)[C@@H](O)[C@H](O)[C@H]4O)cccc31)c1cccc(O[C@H]3O[C@H](CO)[C@@H](O)[C@H](O)[C@H]3O)c1C2=O	-	-	121	-
CC(=O)Nc1ccc(OCCC[n+]2ccccc2)cc1	-	-	-	1.9
SMILES	TEAD-YAP inh	GPR151 ag	MITF primary	FBW7 activator
CCCNC(=O)c1cnc(N2CCCC2CO)s1 (centres undefined)	-	-	-	-
COc1ccc([C@@H]2CCN(C(=O)c3cc(F)cc(F)c3)C[C@H]2O)cc1	-	-	-	-
O=C(O)c1ccc2c(c1)[C@@H]1C=CC[C@@H]1[C@H](c1c(F)cccc1Cl)N2	40	-	-	-
C=CCN(c1ccc(C(=O)Nc2ccc(C)c(Cl)c2)cc1)S(C)(=O)=O	-	-	-	-
N#Cc1ccccc1NC(=O)Cn1ncc(Cl)c(Cl)c1=O	55	-	-	-
Nc1cc(N)nc(SCC(=O)Nc2ccc(F)cc2F)n1	-	-	-	-
Cc1ccc(-c2ncn(-c3ccc(Nc4cc(Nc5ccccc5C(N)=O)c(C)cn4)cc3)n2)cn1	38	-	-	-
CCOc1ccc(Br)cc1C(=O)N/N=C/c1ccc2c(c1)OCO2	33.5	-	-	-
COc1ccc(C)cc1-n1c(C)cc(/C=C2/C(=N)N3C=C(C)SC3=NC2=O)c1C	50.9	-	-	-
CCN(CC)C(=O)CCS(=O)(=O)c1cc2c(cc1Cl)NC(=O)CO2	-	-	-	-
Cc1ccc(C2CC(=O)C(C=Nc3ccc(Cl)cc3C(=O)c3ccccc3)=C(O)C2)cc1 (centres undefined)	-	-	-	-
CN1C(=O)/C(=C/c2ccc(F)cc2)N(C)C1=S	-	-	-	-
CC(C)(C)c1ccc2oc(-c3ccc(N)cc3)nc2c1	69	-	-	-
CCCOC(=O)c1ccc(NC(=O)c2ccc(Cl)c(Cl)c2)cc1	-	-	-	-
CC(=O)Nc1ccc2sc3ccc(NC(C)=O)cc3c2c1	-	-	-	-

Compound activity deposited in PubChem BioAssay by The Scripps Research Institute Molecular Screening Center.
